Data on 5 compounds can be found in PubChem BioAssay (EPA / NIEHS).

Experiment [1] is described as follows: BSK_LPS_SRB: Viability Assessment in the BioMAP Diversity Plus: LPS Assay (AID 2283079).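 Note: total protein by sulforhodamine B absorbance as a cytotoxicity measure; measured one day after compound addition.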 The settings on record: primary human HUVEC with PBMC. An outline of the steps: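 HUVEC + PBMC co-culture, LPS-stimulated; compound 24 h. 10% TCA fix, 0.1% SRB stain, A560. Bidirectional fit vs DMSO.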
Read-out in experiment [2]: Interleukin-1 alpha (IL1a), IL1A (gene 3552)
Briefly: BSK_LPS_IL1a: BioMAP Diversity Plus: LPS Assay for Interleukin-1 alpha (IL1a) Biomarker Activity (AID 2283080). The following applies: primary human HUVEC with PBMC; actives raise or lower the signal. An outline of the steps:
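HUVEC/PBMC co-culture, LPS system; 24 h after dosing; IL-1a by ELISA; gain or loss of signal fitted bidirectionally vs DMSO baseline.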

Read-out in experiment [3]: Monocyte Chemoattractant Protein-1 (MCP1), CCL2 (gene 6347)
Nature of the experiment: BSK_LPS_MCP1: BioMAP Diversity Plus: LPS Assay for Monocyte Chemoattractant Protein-1 (MCP1) Biomarker Activity (AID 2283081). The settings on record: primary human HUVEC with PBMC; actives raise or lower the signal. In a few lines:
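ELISA read-out of MCP-1 after 24 h chemical dosing of a human umbilical vein endothelial cell/peripheral blood mononuclear cell co-culture stimulated with LPS. Gain or loss of signal fitted relative to DMSO controls.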

Experiment [4] can be described thus: BSK_LPS_PGE2: BioMAP Diversity Plus: LPS Assay for Prostaglandin E2 (PGE2) Biomarker Activity (AID 2283082).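 For AC50: secreted prostaglandin E2 measured by ELISA in LPS-stimulated co-culture.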 The following applies: primary human HUVEC with PBMC; actives raise or lower the signal. An outline of the steps:
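ELISA read-out of PGE2 from human umbilical vein endothelial cells co-cultured with peripheral blood mononuclear cells under LPS, 24 h post-dose. Gain or loss of signal scored relative to DMSO baseline.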

Read-out in experiment [5]: Macrophage colony-stimulating factor (MCSF), CSF1 (gene 1435)
Briefly: BSK_LPS_MCSF: BioMAP Diversity Plus: LPS Assay for Macrophage colony-stimulating factor (MCSF) Biomarker Activity (AID 2283083). The settings on record: primary human HUVEC with PBMC; actives raise or lower the signal. An outline of the steps: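 HUVEC + PBMC co-culture (human primary), 24 h post-dose; M-CSF by ELISA; gain/loss of signal fitted bidirectionally vs DMSO baseline.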

Read-out in experiment [6]: Tissue Factor, F3 (gene 2152)
Briefly: BSK_LPS_TissueFactor: BioMAP Diversity Plus: LPS Assay for Tissue Factor Biomarker Activity (AID 2283084). The following applies: primary human HUVEC with PBMC; actives raise or lower the signal. In a few lines:
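HUVEC/PBMC co-culture, LPS-activated; CD142 ELISA read 24 h post-dose; bidirectional curve fit vs DMSO negative control.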

Read-out in experiment [7]: Tumor necrosis factor (Homo sapiens) (UniProt P01375)
Nature of the experiment: BSK_LPS_TNFa: BioMAP Diversity Plus: LPS Assay for Tumour Necrosis Factor alpha (TNFa) Biomarker Activity (AID 2283085).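 For AC50: TNFa protein level quantified by ELISA in the co-culture.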 The following applies: primary human HUVEC with PBMC; actives raise or lower the signal. An outline of the steps: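 HUVEC/PBMC co-culture, LPS-stimulated; 24 h post-dose; TNFa by ELISA; gain or loss of signal fitted bidirectionally vs DMSO baseline.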

Read-out in experiment [8]: Vascular cell adhesion molecule 1 (VCAM1), VCAM1 (gene 7412)
Briefly: BSK_LPS_VCAM1: BioMAP Diversity Plus: LPS Assay for Vascular cell adhesion molecule 1 (VCAM1) Biomarker Activity (AID 2283086). The settings on record: primary human HUVEC with PBMC; actives raise or lower the signal. An outline of the steps: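 ELISA read-out of VCAM-1 at 24 h post-dosing in an LPS-driven HUVEC/PBMC primary human co-culture; gain or loss of signal fitted bidirectionally against DMSO baseline. Cytotoxicity tracked in parallel cultures by SRB total-protein staining.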

Read-out in another experiment: CD38, CD38 (gene 952)
Briefly: BSK_SAg_CD38: BioMAP Diversity Plus: SAg Assay for CD38 Biomarker Activity (AID 2283087). The settings on record: primary human HUVEC with PBMC; actives raise or lower the signal. In a few lines: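 Measures CD38 on a human endothelial/PBMC co-culture driven by SEB and TSST-1, 24 h after compound exposure, using ELISA with fluorescence detection; DMSO defines baseline for bidirectional curve fitting.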

Read-out in a further experiment: CD40, CD40 (gene 958)
Briefly: BSK_SAg_CD40: BioMAP Diversity Plus: SAg Assay for CD40 Biomarker Activity (AID 2283088). The settings on record: primary human HUVEC with PBMC; actives raise or lower the signal. An outline of the steps: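 HUVEC/PBMC co-culture, 24 h post-dose; CD40 by ELISA, fluorescence intensity; bidirectional fit vs DMSO negative control.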

Read-out in experiment [9]: Monocyte Chemoattractant Protein-1 (MCP1), CCL2 (gene 6347)
Briefly: BSK_SAg_MCP1: BioMAP Diversity Plus: SAg Assay for Monocyte Chemoattractant Protein-1 (MCP1) Biomarker Activity (AID 2283090). The settings on record: primary human HUVEC with PBMC; actives raise or lower the signal. In a few lines:
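Values derive from bidirectional fitting of ELISA-measured MCP1 against DMSO controls. Readings were taken 24 h after dosing human vascular endothelial cells co-cultured with peripheral blood mononuclear cells under superantigen stimulation.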

Read-out in experiment [10]: E-selectin (Homo sapiens) (UniProt P16581)
Nature of the experiment: BSK_SAg_Eselectin: BioMAP Diversity Plus: SAg Assay for Eselectin Biomarker Activity (AID 2283091). The following applies: primary human HUVEC with PBMC; actives raise or lower the signal. An outline of the steps:
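E-selectin ELISA readout at 24 h post-dosing in human umbilical vein endothelial cell/PBMC co-culture; gain or loss of signal fitted relative to DMSO baseline.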

Read-out in experiment [11]: Monokine induced gamma interferon (MIG), CXCL9 (gene 4283)
Briefly: BSK_SAg_MIG: BioMAP Diversity Plus: SAg Assay for Monokine induced gamma interferon (MIG) Biomarker Activity (AID 2283092). The following applies: primary human HUVEC with PBMC; actives raise or lower the signal. In a few lines: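 HUVEC plus human PBMC co-culture, chemicals dosed and MIG (CXCL9) quantified by ELISA at 24 h. Bidirectional curve fitting against DMSO as negative control and baseline, so both gain and loss of signal count as activity.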

A short description of experiment [12]: BSK_SAg_PBMCCytotoxicity: PBMC Cytotoxicity Assessment in the BioMAP Diversity Plus: SAg Assay (AID 2283093).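 For AC50: PBMC superantigen activated with SEB plus TSST-1 one hour after compound addition.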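 Note: fitted both ways against DMSO so a hit may be loss or gain of signal.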 The settings on record: primary human HUVEC with PBMC. An outline of the steps: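 PBMC viability by Alamar Blue reduction, fluorescence read at 546/580 nm after 6 h dye exposure. Cells were dosed 1 h before SEB plus TSST-1 activation (20 ng/mL final each), then held 90 h; endothelial/PBMC human co-culture.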

Read-out in experiment [13]: Interleukin-8 (IL8), CXCL8 (gene 3576)
Nature of the experiment: BSK_SAg_IL8: BioMAP Diversity Plus: SAg Assay for Interleukin-8 (IL8) Biomarker Activity (AID 2283094). The following applies: primary human HUVEC with PBMC; actives raise or lower the signal. An outline of the steps: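 HUVEC/PBMC co-culture, 24 h post-dose; IL-8 by ELISA. Gain or loss of signal fitted bidirectionally vs DMSO baseline.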

Experiment [14] in a line: BSK_SAg_Proliferation: Cell Proliferation Assessment in the BioMAP Diversity Plus: SAg Assay (AID 2283095).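 Note: relative cell number as total protein by SRB absorbance in sub-confluent culture.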 The following applies: primary human HUVEC with PBMC. In a few lines:
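HUVEC/PBMC co-culture, 96-well. TCA-fixed (10%), 0.1% SRB stain, A560 at 96 h. Protein content used as viability readout; bidirectional fitting vs DMSO control.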

Experiment [15] can be described thus: BSK_SAg_SRB: Viability Assessment in the BioMAP Diversity Plus: SAg Assay (AID 2283096).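 Note: cells read one day after compound addition; hits may be either gain or loss of signal compared with DMSO.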 The settings on record: primary human HUVEC with PBMC. In a few lines: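 Compounds were added to a human vascular co-culture of umbilical vein endothelium and PBMC. After 24 h, parallel cultures were fixed with 10% TCA, stained with 0.1% sulforhodamine B and read at 560 nm. Gain or loss of signal was fitted relative to DMSO.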

Experiment [16] concerns the target human CYP19A1, CYP19A1 (gene 1588) (UniProt P11511). Briefly: NVS_ADME_hCYP19A1: NovaScreen (NVS) CYP450-related Enzyme Activity (ADME) Assay for human CYP19A1 (AID 2283098; active = hit-call score of the fitted dose curve at least 0.9, where 1 is the maximum;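 for AC50: potency for inhibitors seen as loss of fluorescent enzyme signal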). In a few lines: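 Fluorescence intensity read-out; activity taken as signal loss relative to acetonitrile vehicle. Extracted enzyme, specific substrate, no cells, 0.5 h exposure. Duplicate single-point screen at 10 uM, then concentration–response follow-up for actives.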

Experiment [17] concerns the target human CYP2A6, CYP2A6 (gene 1548) (UniProt P11509). Briefly: NVS_ADME_hCYP2A6: NovaScreen (NVS) CYP450-related Enzyme Activity (ADME) Assay for human CYP2A6 (AID 2283099; active = hit-call score of the fitted dose curve at least 0.9, where 1 is the maximum). An outline of the steps: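 Insect-cell-expressed human CYP2A6 enzyme activity measured by fluorescence intensity 0.5 hour post-dosing. Compounds screened at 10 uM in duplicate, then hits tested singly in concentration series (max 20 uM); acetonitrile baseline.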

Values joined by “and” are separate entries in the source; they are usually repeats but may differ in a detail not shown here. Equal values may be shown once. Inconclusive results are not listed. Where a structure was tested more than once in an assay, its records may differ in their call. Active and inactive are the calls of the source. Rule for the calls, unless noted: active = hit-call score of the fitted dose curve at least 0.9, where 1 is the maximum; inactive = score below 0.9.

Chain of human CYP19A1, CYP19A1 (gene 1588) (P11511 whole entry, looked up): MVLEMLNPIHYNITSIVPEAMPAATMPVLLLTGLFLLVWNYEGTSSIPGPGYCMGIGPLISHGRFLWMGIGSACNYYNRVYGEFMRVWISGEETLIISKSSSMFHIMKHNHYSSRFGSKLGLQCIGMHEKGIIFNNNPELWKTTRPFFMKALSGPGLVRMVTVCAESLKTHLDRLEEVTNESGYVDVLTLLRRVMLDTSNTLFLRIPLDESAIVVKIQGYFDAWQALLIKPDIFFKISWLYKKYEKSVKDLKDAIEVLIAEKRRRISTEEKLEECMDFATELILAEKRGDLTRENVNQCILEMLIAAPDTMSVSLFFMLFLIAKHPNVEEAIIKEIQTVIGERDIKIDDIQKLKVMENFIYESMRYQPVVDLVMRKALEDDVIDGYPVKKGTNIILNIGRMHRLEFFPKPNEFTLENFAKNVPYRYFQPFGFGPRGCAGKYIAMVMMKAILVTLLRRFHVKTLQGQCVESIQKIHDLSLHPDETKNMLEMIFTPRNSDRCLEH
Chain of E-selectin (Homo sapiens) (P16581 whole entry, looked up): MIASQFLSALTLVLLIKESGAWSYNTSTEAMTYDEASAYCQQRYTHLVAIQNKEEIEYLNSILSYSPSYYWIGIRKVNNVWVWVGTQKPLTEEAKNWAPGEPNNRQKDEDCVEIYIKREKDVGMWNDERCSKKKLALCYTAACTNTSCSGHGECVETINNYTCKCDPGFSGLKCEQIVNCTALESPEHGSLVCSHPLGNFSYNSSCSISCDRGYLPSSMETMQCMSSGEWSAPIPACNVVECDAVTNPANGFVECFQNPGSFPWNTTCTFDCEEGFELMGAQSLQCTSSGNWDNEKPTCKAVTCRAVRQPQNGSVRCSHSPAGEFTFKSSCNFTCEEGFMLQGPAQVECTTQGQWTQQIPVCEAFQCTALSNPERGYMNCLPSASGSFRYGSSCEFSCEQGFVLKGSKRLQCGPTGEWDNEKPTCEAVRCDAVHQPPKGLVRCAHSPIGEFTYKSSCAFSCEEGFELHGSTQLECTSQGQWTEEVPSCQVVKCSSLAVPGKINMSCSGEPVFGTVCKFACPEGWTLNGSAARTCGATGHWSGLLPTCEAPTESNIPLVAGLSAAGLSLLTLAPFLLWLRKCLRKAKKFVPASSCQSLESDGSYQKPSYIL
Chain of Tumor necrosis factor (Homo sapiens) (P01375 whole entry, looked up): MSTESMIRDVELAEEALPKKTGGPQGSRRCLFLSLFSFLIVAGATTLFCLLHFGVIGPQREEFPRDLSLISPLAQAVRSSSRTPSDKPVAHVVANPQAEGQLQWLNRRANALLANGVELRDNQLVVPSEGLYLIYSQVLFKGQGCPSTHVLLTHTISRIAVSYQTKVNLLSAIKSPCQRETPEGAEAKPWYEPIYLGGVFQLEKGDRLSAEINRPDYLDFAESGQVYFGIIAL
Chain of human CYP2A6, CYP2A6 (gene 1548) (P11509 whole entry, looked up): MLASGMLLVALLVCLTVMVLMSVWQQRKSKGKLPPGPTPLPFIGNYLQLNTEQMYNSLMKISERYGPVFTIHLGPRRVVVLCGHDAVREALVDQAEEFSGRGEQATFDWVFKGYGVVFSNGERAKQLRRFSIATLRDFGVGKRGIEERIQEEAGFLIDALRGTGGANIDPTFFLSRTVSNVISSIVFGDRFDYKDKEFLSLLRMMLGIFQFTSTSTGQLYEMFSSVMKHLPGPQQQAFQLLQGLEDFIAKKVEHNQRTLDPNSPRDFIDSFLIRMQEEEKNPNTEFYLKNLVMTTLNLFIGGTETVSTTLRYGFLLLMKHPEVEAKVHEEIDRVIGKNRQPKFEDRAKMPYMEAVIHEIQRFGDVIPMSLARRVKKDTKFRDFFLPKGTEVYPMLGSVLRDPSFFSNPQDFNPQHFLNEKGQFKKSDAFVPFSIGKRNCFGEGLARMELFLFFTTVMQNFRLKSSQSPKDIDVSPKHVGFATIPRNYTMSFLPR

The AC50 is the concentration giving half of the maximal activity seen. Regarding `C=CCOC(Cn1ccnc1)c1ccc(Cl)cc1Cl` (centres undefined), the result in experiment [1], in experiment [2], in experiment [3], in experiment [5], in experiment [6] and in experiment [7] was inactive. For the same compound, the outcome in experiment [8] was “inactive”; with CD38, CD38 (gene 952), “inactive”; with CD40, CD40 (gene 958), “inactive”; in experiment [9], “inactive”; in experiment [11] it was “inactive”; in experiment [15], “inactive”. The AC50 in experiment [4] was 0.27 µM (active); in experiment [10], 32.9 µM (active); in experiment [12] it was 13.9 µM (active); in experiment [13] it was 37.1 µM (active); in [14], 31.9 µM (active); in [16], 628 nM (active). Also, in experiment [17], the AC50 is 2.52 µM (active).

With `O=C(c1ccc(O)cc1O)c1ccc(O)cc1O`, the outcome in experiment [1], in [2], in experiment [3], in [4], in experiment [5] and in [6] was inactive. The outcome in experiment [7] is “inactive”; in [8], “inactive”; with CD38, CD38 (gene 952), “inactive”; with CD40, CD40 (gene 958), “inactive”; in experiment [9], “inactive”; in [10], “inactive”. Also, the result in [11], in experiment [12], in experiment [13] and in [15] was inactive. Besides, the AC50 is 20 µM (active) in experiment [14]; 5.78 µM (active) and 5.75 µM (active) and 7.34 µM (active) in experiment [16].

`CC(=O)S[C@@H]1CC2=CC(=O)CC[C@]2(C)[C@H]2CC[C@@]3(C)[C@@H](CC[C@@]34CCC(=O)O4)[C@H]12`: the AC50 in [1] was 20.9 µM (active); in experiment [2], 12.4 µM (active); in experiment [4], 15.6 µM (active); in experiment [5] it was 22 µM (active); in [6], 20 µM (active); in [7] it was 13.9 µM (active). The AC50 is 29.7 µM (active) in experiment [8]; 19.3 µM (active) with CD38, CD38 (gene 952); 20 µM (active) in the experiment with CD40, CD40 (gene 958); 17.2 µM (active) in experiment [9]; 14.9 µM (active) in experiment [10]; 25.7 µM (active) in [11]. Besides, the AC50 in experiment [12] was 13.3 µM (active); in experiment [13], 11.1 µM (active); in experiment [14] it was 13.7 µM (active); in [15], 22.7 µM (active); in experiment [16], 8300 nM (active). The result in experiment [16] was inactive.

As for `N[C@@H](Cc1cc(I)c(Oc2ccc(O)c(I)c2)c(I)c1)C(=O)O`, the outcome in experiment [1], in experiment [2], in experiment [3], in [4], in experiment [5] and in experiment [7] was inactive. Besides, the outcome in experiment [8] is “inactive”; in the experiment with CD38, CD38 (gene 952) it was “inactive”; in the experiment with CD40, CD40 (gene 958) it was “inactive”; in experiment [9] it was “inactive”; in experiment [10], “inactive”; in [11], “inactive”. Also, the outcome in experiment [12], in [13], in experiment [14] and in experiment [15] was inactive. Besides, the AC50 in experiment [6] was 3.17 µM (active).

Turning to `CCCOC(=O)NCCCN(C)C`, the result in experiment [1], in [2], in [3], in experiment [4], in experiment [5] and in [6] was inactive. The outcome was “inactive” in [7]; “inactive” in [8]; “inactive” in the experiment with CD38, CD38 (gene 952); “inactive” with CD40, CD40 (gene 958); “inactive” in [9]; “inactive” in experiment [10]. For the same compound, the outcome in experiment [11], in [12], in [13], in [14] and in experiment [15] was inactive.
